Measurements as given in the supplement of paper PMC12494721.
Structures can show the parent of a compound that is named as a salt.

Assays:
Details in all cases: incubation time: 27 h, anaerobic, 37 °C;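 for the amine columns active = adjusted P below 0.05 in both replicates with a change the same way and a mean fold change under 0.8 or over 1.25; inactive = the rest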
[1] = system: Clostridium sporogenes DSM 1664; test: growth (OD595) fold change vs plate DMSO controls (fold change (ratio)); higher = more growth
Outline: (§1)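 The reported measure is growth: the fold change against the median of DMSO controls on the plate. Absorbance at 595 nm from anaerobic 96-well mGAM cultures grown for 27 h at 37 °C was blank-subtracted, corrected for background with 20 µM compound solutions in water, and converted to OD with a calibration factor of 5. Fold changes above 1.5 appear as NA, and values are the mean of 2 biological replicates.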

Escherichia coli IAI1 [2] = test: as above
Outline: as §1

[3] = system: Klebsiella aerogenes DSM 30053; test: as above
Outline: as §1

[4] = system: Ruminococcus gnavus DSM 108212; test: as above
Outline: as §1

[5] = system: Klebsiella aerogenes DSM 30053; test: fold change of Histamine concentration vs plate DMSO controls (fold change (ratio)); higher = more amine produced, active = hit call of the paper (significant change in both replicates, either direction)
Outline: (§2)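 Using LC–triple-quadrupole MS with dynamic MRM, amines were quantified against external calibration curves and corrected for drift within each batch. Samples were whole anaerobic mGAM cultures of four gut strains, grown 27 h at 37 °C from OD 0.1 before 1:1 dilution, extracted with cold acetonitrile/methanol containing 0.1% formic acid and centrifuged. Compounds were present at 20 µM final (sweeteners at 50 µM final). The numbers are fold changes versus plate DMSO controls, each the mean of 2 biological replicates.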

[6] = system: Clostridium sporogenes DSM 1664; test: fold change of Tryptamine concentration vs plate DMSO controls (fold change (ratio)); higher = more amine produced, active = hit call of the paper (significant change in both replicates, either direction)
Outline: as §2

[7] = system: Ruminococcus gnavus DSM 108212; test: as above
Outline: as §2

Escherichia coli IAI1 [8] = test: fold change of Putrescine concentration vs plate DMSO controls (fold change (ratio)); higher = more amine produced, active = hit call of the paper (significant change in both replicates, either direction)
Outline: as §2

[9] = system: Klebsiella aerogenes DSM 30053; test: as above
Outline: as §2

Escherichia coli IAI1 [10] = test: fold change of Cadaverine concentration vs plate DMSO controls (fold change (ratio)); higher = more amine produced, active = hit call of the paper (significant change in both replicates, either direction)
Outline: as §2

[11] = system: Klebsiella aerogenes DSM 30053; test: as above
Outline: as §2

[12] = system: Ruminococcus gnavus DSM 108212; test: fold change of 2-Phenylethylamine concentration vs plate DMSO controls (fold change (ratio)); higher = more amine produced, active = hit call of the paper (significant change in both replicates, either direction)
Outline: as §2

Row | SMILES | growth [1] | growth (Escherichia coli IAI1 [2]) | growth [3] | growth [4] | fold change of Histamine concentration [5] | fold change of Tryptamine concentration [6] | fold change of Tryptamine concentration [7] | fold change of Putrescine concentration (Escherichia coli IAI1 [8]) | fold change of Putrescine concentration [9] | fold change of Cadaverine concentration (Escherichia coli IAI1 [10]) | fold change of Cadaverine concentration [11] | fold change of 2-Phenylethylamine concentration [12]
1 | COc1ccnc(C[S+]([O-])c2nc3cc(OC(F)F)ccc3[nH]2)c1OC (stereo not given) [Pantoprazole sodium] (20 µM) | 1.18 | 1.22 | 1 | 0.958 | 0.936 (inactive) | 1.05 (inactive) | 1.05 (inactive) | 1.25 (inactive) | 1.01 (inactive) | 0.98 (inactive) | 1.02 (inactive) | 1.07 (inactive)
2 | CC(=O)Nc1ccc(C(=O)O)cc1 [Acedoben] (20 µM) | 1.09 | 1 | 0.977 | 0.997 | 1.02 (inactive) | 0.935 (inactive) | 1.03 (inactive) | 1.01 (inactive) | 1 (inactive) | 1.02 (inactive) | 0.995 (inactive) | 1 (inactive)
3 | CN(C(=O)C(Cl)Cl)c1ccc(OC(=O)c2ccco2)cc1 [Diloxanide furoate] (20 µM) | 1.1 | 0.998 | 1.01 | 0.993 | 1 (inactive) | 0.918 (inactive) | 0.915 (inactive) | 1.02 (inactive) | 1 (inactive) | 0.973 (inactive) | 0.997 (inactive) | 0.979 (inactive)
4 | CCC(=O)O[C@@H](O[P@](=O)(CCCCc1ccccc1)CC(=O)N1C[C@H](C2CCCCC2)C[C@H]1C(=O)O)C(C)C [Fosinopril] (20 µM) | 1.01 | 1.09 | 1.05 | 1.08 | 1.06 (inactive) | 0.979 (inactive) | 1.05 (inactive) | 1.3 (inactive) | 1.01 (inactive) | 0.939 (inactive) | 1 (inactive) | 1.08 (inactive)
5 | Nc1ccn([C@H]2CC[C@@H](CO)O2)c(=O)n1 [Zalcitabine] (20 µM) | 1.05 | 1.04 | 0.995 | 0.997 | 1.03 (inactive) | 1.02 (inactive) | 1.04 (inactive) | 1.09 (inactive) | 0.978 (inactive) | 0.975 (inactive) | 0.997 (inactive) | 1.02 (inactive)
6 | N#C/C(=C1/SCC(c2ccccc2Cl)S1)n1ccnc1 (stereo not given) [Lanoconazole] (20 µM) | 0.991 | 0.983 | 1 | 1.1 | 0.945 (inactive) | 0.98 (inactive) | 0.982 (inactive) | 1.04 (inactive) | 1.01 (inactive) | 1.01 (inactive) | 1 (inactive) | 0.949 (inactive)
7 | CN1C(=O)OC(C)(C)C1=O [Trimethadione] (20 µM) | 1 | 1.03 | 1.01 | 1.27 | 0.977 (inactive) | 0.924 (inactive) | 0.948 (inactive) | 1.02 (inactive) | 0.987 (inactive) | 0.991 (inactive) | 0.999 (inactive) | 0.919 (inactive)
8 | CS(=O)(=O)c1ccc([C@@H](O)[C@@H](CF)NC(=O)C(Cl)Cl)cc1 [Florfenicol] (20 µM) | 0 | 0.0375 | 0.0697 | 0.306 | 0.0871 (active) | 0.0346 (active) | 0.122 (active) | 0.217 (active) | 0.459 (inactive) | 0.177 (active) | 0.508 (inactive) | 0.143 (active)
9 | O=C1Cc2cc(CCN3CCN(c4nsc5ccccc45)CC3)c(Cl)cc2N1 [Ziprasidone  hydrochloride monohydrate] (20 µM) | 1.09 | 1.06 | 1.03 | 1.23 | 1.23 (inactive) | 0.998 (inactive) | 0.712 (active) | 1.12 (inactive) | 1.1 (inactive) | 1.08 (inactive) | 1.06 (inactive) | 0.771 (active)
10 | C[C@@H]1C[C@H]2[C@@H]3C[C@H](F)C4=CC(=O)C=C[C@]4(C)[C@@]3(Cl)[C@@H](O)C[C@]2(C)[C@H]1C(=O)COC(=O)C(C)(C)C [Clocortolone pivalate] (20 µM) | 1.06 | 1.03 | 1.04 | 0.992 | 1.04 (inactive) | 1.04 (inactive) | 1.08 (inactive) | 1.02 (inactive) | 0.999 (inactive) | 1.01 (inactive) | 0.997 (inactive) | 1.17 (inactive)
11 | CC=CC(=O)N(CC)c1ccccc1C [Crotamiton] (20 µM) | 0.871 | 1.05 | 1.01 | 1.07 | 1.06 (inactive) | 1.01 (inactive) | 1.07 (inactive) | 1.02 (inactive) | 1.01 (inactive) | 0.967 (inactive) | 1.01 (inactive) | 1.12 (inactive)
12 | COC(=O)C1=C(C)NC(C)=C(C(=O)OC(C)C)C1c1cccc2nonc12 (stereo not given) [Isradipine] (20 µM) | 0.941 | 1.06 | 0.997 | 1.22 | 1.09 (inactive) | 0.944 (inactive) | 1.03 (inactive) | 1.04 (inactive) | 1.01 (inactive) | 0.991 (inactive) | 1 (inactive) | 1.01 (inactive)
13 | O=c1[nH]c(=O)n([C@H]2C[C@H](O)[C@@H](CO)O2)cc1F [Floxuridine] (20 µM) | 0.467 | 0.882 | 0.907 | 1.41 | 0.675 (active) | 0.514 (inactive) | 0.748 (active) | 0.593 (active) | 0.903 (inactive) | 0.889 (inactive) | 1.02 (inactive) | 0.884 (inactive)
14 | N[C@H]1CONC1=O [(S,-) Cycloserine] (20 µM) | 0.942 | 0.968 | 0.982 | 0.975 | 0.94 (inactive) | 0.954 (inactive) | 0.905 (inactive) | 1.02 (inactive) | 1.07 (inactive) | 0.959 (inactive) | 1.05 (inactive) | 0.81 (inactive)
15 | Cc1onc(-c2ccccc2)c1C(=O)N[C@@H]1C(=O)N2[C@@H]1SC(C)(C)[C@@H]2C(=O)O [Oxacillin sodium] (20 µM) | 0 | 0.994 | 1.01 | 0 | 0.996 (inactive) | 0.0257 (active) | 0.0465 (active) | 0.949 (inactive) | 0.992 (inactive) | 1.01 (inactive) | 0.984 (inactive) | 0.0469 (active)
16 | Cc1ccccc1C(OCCN(C)C)c1ccccc1 (stereo not given) [Orphenadrine hydrochloride] (20 µM) | 0.998 | 1.02 | 0.938 | 1.09 | 0.902 (inactive) | 1.34 (inactive) | 1.07 (inactive) | 1.07 (inactive) | 0.895 (inactive) | 1.04 (inactive) | 1.03 (inactive) | 1.16 (inactive)
17 | C[C@H](NCc1ccc(OCc2cccc(F)c2)cc1)C(N)=O [Safinamide] (20 µM) | 0.894 | 0.992 | 1 | 1.07 | 1.02 (inactive) | 1.03 (inactive) | 0.99 (inactive) | 1 (inactive) | 1 (inactive) | 1.02 (inactive) | 0.983 (inactive) | 0.96 (inactive)
18 | COc1ccc(CNc2nc(N3CCC[C@H]3CO)ncc2C(=O)NCc2ncccn2)cc1Cl [Avanafil] (20 µM) | 0.96 | 0.981 | 0.99 | 0.992 | 1.01 (inactive) | 0.958 (inactive) | 1.01 (inactive) | 1.04 (inactive) | 1 (inactive) | 1.02 (inactive) | 0.991 (inactive) | 1.01 (inactive)
19 | CCC(C)n1ncn(-c2ccc(N3CCN(c4ccc(OCC5COC(Cn6cncn6)(c6ccc(Cl)cc6Cl)O5)cc4)CC3)cc2)c1=O (stereo not given) [Itraconazole] (20 µM) | 1.03 | 0.985 | 1.03 | 0.531 | 1.13 (inactive) | 1.02 (inactive) | 1.05 (inactive) | 1.01 (inactive) | 1.03 (inactive) | 1 (inactive) | 0.995 (inactive) | 0.997 (inactive)
20 | CNNCc1ccc(C(=O)NC(C)C)cc1 [Procarbazine hydrochloride] (20 µM) | 1.03 | 1.07 | 1.02 | 1.27 | 1.05 (inactive) | 1.02 (inactive) | 1.03 (inactive) | 1.02 (inactive) | 0.983 (inactive) | 0.984 (inactive) | 1 (inactive) | 1.06 (inactive)
21 | CCCc1ncc(C[n+]2ccccc2C)c(N)n1 [Amprolium hydrochloride] (20 µM) | 1.01 | 0.954 | 0.982 | 0.95 | 1.01 (inactive) | 1 (inactive) | 1.11 (inactive) | 0.995 (inactive) | 0.941 (inactive) | 0.936 (inactive) | 1.03 (inactive) | 1.15 (inactive)
22 | COc1ccccc1OCC(O)CO (stereo not given) [Guaifenesin] (20 µM) | 1.09 | 0.954 | 0.98 | 1.03 | 1.05 (inactive) | 1.04 (inactive) | 1.05 (inactive) | 1.04 (inactive) | 1.01 (inactive) | 0.991 (inactive) | 0.988 (inactive) | 1.1 (inactive)
23 | C[C@]12C=CC(=O)C=C1CC[C@H]1[C@@H]3C[C@@H](O)[C@](O)(C(=O)CO)[C@@]3(C)C[C@H](O)[C@@]12F [Triamcinolone] (20 µM) | 1.01 | 0.986 | 1.02 | 0.944 | 0.954 (inactive) | 0.918 (inactive) | 1.02 (inactive) | 0.976 (inactive) | 1.02 (inactive) | 0.994 (inactive) | 0.992 (inactive) | 1.07 (inactive)
24 | c1ccc2c(c1)CCCC2C1=NCCN1 (stereo not given) [Tetrahydrozoline hydrochloride] (20 µM) | 0.99 | 0.997 | 1.01 | 0.897 | 0.99 (inactive) | 1.01 (inactive) | 0.993 (inactive) | 1.04 (inactive) | 0.992 (inactive) | 0.966 (inactive) | 1 (inactive) | 1.01 (inactive)
25 | CC(C)(C(=O)O)c1ccc(C(O)CCCN2CCC(C(O)(c3ccccc3)c3ccccc3)CC2)cc1 (stereo not given) [Fexofenadine hydrochloride] (20 µM) | 1.1 | 1.02 | 1.09 | 1.19 | 0.876 (inactive) | 1.04 (inactive) | 0.978 (inactive) | 0.971 (inactive) | 0.999 (inactive) | 1.02 (inactive) | 1.01 (inactive) | 0.993 (inactive)
